Experimental findings from PubChem BioAssay (NCI) are described below.

About 83,000 compounds went through this panel and 20% of them were active in at least one assay; those are over-represented in the sample as a whole.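 Plates (96-well) were seeded with cells, treated with compound at one concentration, and incubated for 48 hours before percent growth was determined.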 A number with no mark means an inactive call. Activity calls are given as the source filed them. How the source made its calls: active means growth percent below 10; inactive means the rest.

Among the test systems are SR leukemia; RPMI-8226 leukemia; OVCAR-8 ovarian; OVCAR-5 ovarian; OVCAR-4 ovarian; SK-OV-3 ovarian; OVCAR-3 ovarian; HS 578T breast; NCI/ADR-RES ovarian; T-47D breast; BT-549 breast; MDA-MB-435 melanoma; SW-620 colon; MCF7 breast; HCT-116 colon; HCC-2998 colon; KM12 colon; IGROV1 ovarian.
Holding throughout (assay): NCI-60 one-dose screen, 48 h (100 = growth as untreated, 0 = no growth, -100 = all killed)
Details in all cases: 10 µM unless noted

For `CC(C)(C)C(=O)OCOP(=O)(OCOC(=O)C(C)(C)C)C1CC(O)N(O)C1=O` (stereo unspecified), the growth in the test on SR leukemia is 8.3% (active); with RPMI-8226 leukemia it was 9.24% (active); in the test with OVCAR-8 ovarian, 13.7%; with OVCAR-5 ovarian, 73.8%; with OVCAR-4 ovarian, 74.4%; in the test on SK-OV-3 ovarian, 52.5%. Besides, the growth with OVCAR-3 ovarian was 53.6%; in the test on HS 578T breast, -4.97% (active); with NCI/ADR-RES ovarian, 44.6%; in the test with T-47D breast, 36%; with BT-549 breast it was -8.94% (active); with MDA-MB-435 melanoma it was 68.5%. For the same compound, the growth with SW-620 colon was 39.1%; in the test with MCF7 breast, 15.3%; with HCT-116 colon, 20.9%; with HCC-2998 colon, 38.1%; in the test on KM12 colon it was 33.3%.

As to `CC(C)CCCCCOC(=O)c1ccccc1SSc1ccccc1C(=O)OCCCCCC(C)C`, the growth in the test on SR leukemia is 86.9%; in the test with RPMI-8226 leukemia, 88.8%; in the test on OVCAR-8 ovarian it was 104%; in the test with OVCAR-5 ovarian it was 106%; with OVCAR-4 ovarian it was 109%; in the test with SK-OV-3 ovarian, 108%. The growth is 116% in the test on IGROV1 ovarian; 104% with HS 578T breast; 107% in the test with NCI/ADR-RES ovarian; 89.6% in the test with T-47D breast; 107% with MDA-MB-435 melanoma; 101% in the test with SW-620 colon. Also, the growth in the test on MCF7 breast was 93.6%; in the test on HCT-116 colon, 98.5%; with HCC-2998 colon it was 110%; with KM12 colon, 106%.

As for `Cc1ccc2c(O)c(O)cc(NC(C)CCCN)c2n1` (stereo unspecified), the growth in the test on SR leukemia was 89.5%; with RPMI-8226 leukemia, 75%; with OVCAR-8 ovarian, 30.7%; with OVCAR-5 ovarian it was 87.4%; with OVCAR-4 ovarian it was 6.99% (active); in the test with SK-OV-3 ovarian, 102%. The growth was 10.8% in the test on OVCAR-3 ovarian; 80.8% in the test with HS 578T breast; 91.3% with NCI/ADR-RES ovarian; 63.3% in the test with T-47D breast; 114% with MDA-MB-435 melanoma; 73.2% in the test with SW-620 colon. Moreover, the growth was 13.3% in the test on MCF7 breast, 34.7% in the test with HCT-116 colon, 60.4% in the test with HCC-2998 colon and 109% in the test on KM12 colon.

`O=C(OCC1CC2(Cl)C(Cl)=C(Cl)C1(Cl)C2(Cl)Cl)C1C(C(=O)OCC2CC3(Cl)C(Cl)=C(Cl)C2(Cl)C3(Cl)Cl)C2(Cl)C(Cl)=C(Cl)C1(Cl)C2(Cl)Cl` (stereo unspecified): the growth in the test with SR leukemia was 93%; in the test with RPMI-8226 leukemia, 103%; in the test on OVCAR-8 ovarian, 104%; in the test with OVCAR-5 ovarian, 105%; in the test with OVCAR-4 ovarian, 110%; in the test with SK-OV-3 ovarian, 110%. Also, the growth is 115% in the test with IGROV1 ovarian; 117% in the test on HS 578T breast; 106% in the test with NCI/ADR-RES ovarian; 105% with T-47D breast; 106% with MDA-MB-435 melanoma; 107% in the test with SW-620 colon. The growth was 96.9% in the test on MCF7 breast, 101% in the test on HCT-116 colon, 102% with HCC-2998 colon and 101% in the test with KM12 colon.

With `CCCCCCCCC1OC1CCCCCCCC(=O)O` (stereo unspecified), the growth in the test with SR leukemia was 101%; with RPMI-8226 leukemia it was 98.4%; in the test on OVCAR-8 ovarian, 101%; with OVCAR-5 ovarian, 108%; in the test on OVCAR-4 ovarian, 115%; in the test with SK-OV-3 ovarian, 95.3%. For the same compound, the growth is 108% in the test with OVCAR-3 ovarian; 98.6% with HS 578T breast; 104% in the test on NCI/ADR-RES ovarian; 99% with T-47D breast; 128% in the test on BT-549 breast; 107% in the test on MDA-MB-435 melanoma. Also, the growth is 108% in the test on SW-620 colon; 101% in the test with MCF7 breast; 101% in the test with HCT-116 colon; 107% in the test with HCC-2998 colon; 104% with KM12 colon.

Consider `O=C1OC(c2ccc(-c3ccccc3)cc2)=C/C1=C/c1c2ccccc2cc2ccccc12`, for which the growth was 81.2% in the test with SR leukemia; 85.3% with RPMI-8226 leukemia; 97.6% with OVCAR-8 ovarian; 83.7% in the test on OVCAR-5 ovarian; 95.7% in the test on OVCAR-4 ovarian; 96% in the test on SK-OV-3 ovarian. Moreover, the growth in the test with IGROV1 ovarian is 101%; in the test with HS 578T breast, 89.8%; in the test with NCI/ADR-RES ovarian, 96.5%; with T-47D breast, 102%; in the test on MDA-MB-435 melanoma, 102%; in the test with MCF7 breast, 83.9%. Further, the growth in the test on HCC-2998 colon was 98.7%; with KM12 colon, 97.3%.

In the case of `COc1ccc(-n2nnnc2-c2cn[nH]c2C(F)(F)F)cc1`, the growth was 73.4% with SR leukemia; 92.1% in the test on RPMI-8226 leukemia; 95.5% in the test on OVCAR-8 ovarian; 108% in the test on OVCAR-5 ovarian; 79.1% in the test with OVCAR-4 ovarian; 103% in the test with SK-OV-3 ovarian. Also, the growth is 104% in the test with OVCAR-3 ovarian; 101% in the test on HS 578T breast; 129% in the test with NCI/ADR-RES ovarian; 77.8% in the test on T-47D breast; 85.5% with BT-549 breast; 98.1% with MDA-MB-435 melanoma. Also, the growth was 111% in the test on MCF7 breast, 97% in the test with HCT-116 colon, 78.9% in the test with HCC-2998 colon and 101% in the test on KM12 colon.

Regarding `O=C1N/C(=N\c2nnc(-c3ccc(O)cc3)s2)S/C1=C\c1ccccc1O`, the growth with SR leukemia was 99.4%; in the test with RPMI-8226 leukemia, 101%; with OVCAR-8 ovarian it was 96.8%; with OVCAR-5 ovarian it was 93.7%; in the test on OVCAR-4 ovarian, 88.2%; in the test with SK-OV-3 ovarian, 112%. The growth in the test on OVCAR-3 ovarian is 93.2%; in the test with HS 578T breast, 90.3%; in the test on NCI/ADR-RES ovarian, 97.8%; in the test with T-47D breast, 97.9%; with BT-549 breast, 97%; in the test on MDA-MB-435 melanoma it was 94.4%. Also, the growth was 96.1% with SW-620 colon; 88.4% in the test with MCF7 breast; 91.7% in the test with HCT-116 colon; 106% in the test on HCC-2998 colon; 96.7% in the test on KM12 colon.

In the case of `COC1NC(Cl)=C(C#N)C(C#N)(C#N)C1(C)C` (stereo unspecified), the growth in the test with SR leukemia was 98.7%; with RPMI-8226 leukemia it was 127%; in the test on OVCAR-8 ovarian, 107%; with OVCAR-5 ovarian, 31.6%; in the test with OVCAR-4 ovarian it was 111%; with SK-OV-3 ovarian it was 113%. Further, the growth in the test with IGROV1 ovarian is -21.4% (active); in the test on HS 578T breast, 104%; in the test on NCI/ADR-RES ovarian it was 120%; in the test with T-47D breast, 112%; in the test on BT-549 breast, 97%; with MDA-MB-435 melanoma, 124%. Moreover, the growth in the test with SW-620 colon is 95.9%; with MCF7 breast, 124%; with HCT-116 colon it was 108%; with HCC-2998 colon, 113%; in the test on KM12 colon, 111%.
